Bioassay records: PubChem, several laboratories
PfHsp40 yeast: rescue of yeast from PfHsp40 toxicity, primary screen, S. cerevisiae, ATP luminescence | S. cerevisiae expressing PfHsp40, growth rescue | growth rescue, % at 12.5 µM | actives 0.68% (n = 340,000) | AID 504582, 2011; in the data active = growth rescue above about 28%, passing the limit was not always enough;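 note: yeast W303a lacking pdr1 and pdr3 grown in galactose medium; growth measured after three days at 30 °C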
PrPC TRFRET: inhibitors of human cell surface prion protein PrPC, primary screen, cell-based, TR-FRET. inhibition, % at 13.8 µM. Major prion protein (Homo sapiens), P04156. actives 0.43% (n = 370,000). TR-FRET read-out; in the data active = inhibition above about 24%; note: 0% = median of the test wells and 100% = reference compound wells
PrP UTR inh: inhibition of PrP 5' UTR reporter expression; cell-based PrP 5' UTR mRNA reporter, plate reader; inhibition, % (test concentration not listed); actives 0.35% (n = 340,000); AID 488862, 2010; in the data active = inhibition above about 52%; note: 0 = median of the neutral control wells
BJeLR viability: MLPCN primary cell-based screen for lethality selective to Ras in HRASV12 cells. BJeLR (HRASV12) viability, CellTiter-Glo ATP luminescence, 48 h. inhibition, % (concentration not given with the values). actives 0.17% (n = 300,000). AID 1554, 2009; in the data active = inhibition above about 50%
Yp Topo-I inh: Yersinia pestis topoisomerase I inhibitors, primary screen, biochemical, cleavage product accumulation, plate reader, single point. activity, % at 10 µM. actives 0.064% (n = 360,000). Y. pestis Topo-I cleavage product accumulation. AID 504884, 2011. DNA topoisomerase I (Yersinia pestis CO92); in the data active = activity above about 50%, passing the limit was not always enough
SSB-PriA inh: inhibitors of Klebsiella pneumoniae PriA binding to SSB C-terminal tail, primary screen, biochemical, AlphaScreen; actives 0.6% (n = 430,000); AlphaScreen SSBct-PriA binding, biotinylated peptide; inhibition, % at 33 µM; AID 1272365, 2023; PriA–SSB C-terminal tail interaction (Klebsiella pneumoniae); in the data active = inhibition mostly above about 37%, no sharp cut-off; inactive = mostly below about 20%;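 note: plate controls were negative control peptide for no effect and reference peptide for full effect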
An asterisk follows results filed as active; i = inactive; nt = no result given; + = active, no number; ! = not confirmed by another sample. Most compounds without a hit are left out; they make up all but 1.7% or so of the library.

SMILES | PfHsp40 yeast | PrPC TRFRET | PrP UTR inh | BJeLR viability | Yp Topo-I inh | SSB-PriA inh
Cc1cc(C)c(S(=O)(=O)Nc2c(C)nc(N3CCOCC3)nc2C)cc1C | nt | nt | nt | nt | nt | 7
O=C(Nc1ccc(OC(F)(F)F)cc1)c1cccn(Cc2ccc(Br)cc2)c1=O | nt | nt | nt | nt | nt | -19
CCOc1ccccc1N1CCN(S(=O)(=O)c2ccc(OCC)c3ccccc23)CC1 | nt | nt | nt | nt | nt | -7
Cc1ccc(/C=C2\SC(=S)N(N=Cc3cc([N+](=O)[O-])ccc3O)C2=O)o1 | nt | nt | nt | nt | nt | 70
O=C(c1cc2cc(F)ccc2s1)N1C2CCC1CC(S(=O)(=O)c1ccccc1)C2 (stereo not drawn) | nt | nt | nt | nt | nt | 77*
COc1cc(OC)cc(-c2nc3ccccc3c(=O)n2OC(=O)c2ccc(Br)cc2)c1 | 0 | 8 | 5 | 4 | 13 | 11
O=C(Cn1cnc2ccccc2c1=O)c1cccs1 | 41* | -3 | -15 | 1 | -1 | -6
Cc1ccc(-n2ccnc2N2CCN(C(=O)c3c(F)cccc3F)CC2)cc1 | nt | nt | nt | nt | nt | 78*
O=[N+]([O-])c1ccc(Nc2ccccc2Cl)c2nonc12 | nt | nt | nt | nt | nt | 59*
CC[C@H](C)C(=O)O[C@H]1C[C@@H](C)C=C2C=C[C@H](C)[C@H](CC[C@@H]3C[C@@H](O)CC(=O)O3)[C@H]21 | 69*! | 3 | -14 | -6 | 41 | 12
CCCCn1c(NC(=O)c2ccc(F)cc2)c(C#N)c2nc3ccccc3nc21 | nt | nt | nt | -3 | nt | nt
Cc1ccc(NC(=O)CSc2nsc(SCC(=O)Nc3ccc(C)cc3C)c2C#N)c(C)c1 | 55* | 0 | -26 | 0 | 7 | -9
CN(C)c1ccc2nc3ccc(=O)cc-3sc2c1 | nt | -34 | nt | nt | + | nt
CCOc1ccc(C(=O)Nc2sc(C)c(C)c2C(=O)NC(=O)OC)cc1 | nt | nt | nt | nt | nt | 1
COc1ccc(Nc2nc(NN)nc(Nc3ccc(OC)cc3)n2)cc1 | -1 | 10 | -7 | -9 | 4 | 100*
FC(F)(F)c1ccc(CN2CCN(Cc3ccco3)CC2)cc1 | 50* | -2 | -10 | 3 | -4 | -8
CC(=NCCO)c1c(O)n(C2CCCCC2)c(=O)[nH]c1=O | 0 | -2 | -9 | 3 | -3 | 13
O=C(c1ccco1)N(CCCn1ccnc1)c1nc2c(Cl)cccc2s1 | nt | nt | nt | nt | nt | 64
CCOC(=O)c1csc(NC(=O)c2ccccc2)n1 | 1 | 12 | -38 | -8 | 8 | -2
O=C(O)c1cccc2nc3ccccc3nc12 | 48* | -26 | -4 | -11 | -9 | 4
CCCN1CCCc2cc(CCNC(=O)c3c(F)cccc3F)ccc21 | nt | nt | nt | nt | nt | 54*
O=C(CSc1nccn1-c1ccc(F)cc1)Nc1ccc(Br)cc1 | nt | nt | nt | nt | nt | 60*
CC1CCN(c2ccc3nnc(CCC(=O)N4CCCCC4)n3n2)CC1 | 1 | 0 | 0 | 4 | 10 | 4
O=C(Cc1csc(NC(=O)Nc2ccc(Cl)cc2)n1)NCCc1c[nH]c2ccccc12 | nt | nt | nt | nt | nt | 52*
O=C(Nc1ccccc1[N+](=O)[O-])C(=O)N1CCN(Cc2ccc3c(c2)OCO3)CC1 | nt | nt | nt | nt | nt | 50*
SMILES | PfHsp40 yeast | PrPC TRFRET | PrP UTR inh | BJeLR viability | Yp Topo-I inh | SSB-PriA inh
Cc1nc(-c2ccccn2)nc(N2CCOCC2)c1Cl | 0 | 5 | -18 | 3 | 11 | 4
O=C(O)Cc1nc(-c2ccccn2)n[nH]1 | nt | nt | nt | nt | nt | 30
O=C(Cc1csc(Nc2cccc(Cl)c2)n1)NCCc1c[nH]c2ccccc12 | nt | nt | nt | nt | nt | 36*
Nc1ccccc1Nc1ccccc1 | 1 | -3 | -21 | 7 | 2 | 64*
Cc1noc(C)c1COC(=O)CCCOc1ccc(Cl)cc1Cl | 2 | 1 | -7 | 7 | 61* | -14
NC(=O)COC(=O)CC(c1ccccc1)c1ccccc1 | 1 | 1 | -7 | -9 | -4 | -3
N#Cc1ccc(COCC2CCN(Cc3ccc(Br)cc3)CC2)cc1 | nt | nt | nt | nt | nt | -9
CC(C)(C)c1ccc(OCCNC(=O)c2ncn[nH]2)cc1 | 2 | 2 | -5 | 7 | 0 | 57*
COc1ccc(OC)c2sc(NC(=O)CCc3ccccc3)nc12 | nt | nt | nt | nt | nt | -8
O=[N+]([O-])c1ccccc1NC(=S)NN=Cc1ccc(O)c(O)c1 | nt | nt | nt | nt | nt | 42*
COc1ccc(C(=O)Nc2nnc(S(=O)(=O)N3CCCCCC3)s2)cc1OC | -2 | 6 | 0 | -2 | -4 | 82*
Cc1cc(C)cc(-n2ccnc2SCC(=O)Nc2ccc(F)cc2F)c1 | nt | nt | nt | nt | nt | 47*
Cc1ccccc1-c1nc(C#N)c(N2CCCCC2)o1 | 6 | 6 | -18 | -1 | 3 | 59*
CCOC(=O)c1sc(NN=c2c(=O)c3ccccc3c2=O)c(C(=O)OCC)c1C | nt | nt | nt | nt | nt | -11
O=C1CN(S(=O)(=O)c2ccc(F)cc2)CC(Cn2c3ccccc3c3ccccc32)O1 (stereo not drawn) | nt | nt | nt | nt | nt | 0
COc1ncc(NC(=O)c2cccc(Oc3ccc(C)nn3)c2)cn1 | nt | nt | nt | nt | nt | -7
CN(C)c1cccc(C(=O)N2CCC(CSCc3ccco3)CC2)c1 | nt | nt | nt | nt | nt | 29*
CCN(c1ccccc1)S(=O)(=O)c1ccc(C(=O)Nc2ccc(C(C)=O)cc2)cc1 | nt | nt | nt | nt | nt | 5
CC(C)(C)c1nnc(N/N=C/c2ccccc2O)n(N)c1=O | 71* | -1 | 30 | 62* | 2 | nt
O=C(COC(=O)C1CCN(c2ccc(C(F)(F)F)cn2)CC1)c1ccc(Cl)cc1 | 5 | -5 | -19 | 5 | 30 | -56
COc1cc(OC)c(C2=NOC(C(=O)NCc3cccs3)C2)cc1Cl (stereo not drawn) | 2 | 4 | -25 | 63* | -8 | 0
Cc1nc(N2CCN(C(=O)C3(c4ccccc4)CC3)CC2)cc(C(F)(F)F)n1 | nt | nt | nt | nt | nt | -11
CN1CCN(c2nc3ccc(NC(=O)c4cccs4)cc3s2)CC1 | nt | nt | nt | nt | nt | -3
CC(C)COc1ccc(S(=O)(=O)n2cc(F)c(=O)[nH]c2=O)cc1 | 36* | 7 | -3 | -19 | 8 | 0
CCN1CCCc2cc(CCNC(=O)NC(C)(C)C)ccc21 | nt | nt | nt | nt | nt | 44*
CCc1ccc(CNC(=O)Cc2ccc(NC(=O)C3=C(C)OCCS3)cc2)cc1 | -1 | 11 | 12 | 53* | 27 | 0
COc1ccc(NC(=O)c2ccc(-c3ccc(-c4noc(C)n4)cc3C)cc2)cc1N1CCN(C)CC1 | -2 | -23 | -6 | nt | -12 | 39*
O=C(O)CSc1cccc2cccnc12 | -2 | 4 | 13 | 6 | -6 | 65*!
